About 2,000 (36%) of roughly 5,500 compounds were called active. Roughly 18% stayed inconclusive and do not appear here. Cut-off read from the data, not from the text of the source: active = normalized growth mostly below about 0.91 (no sharp cut-off); inconclusive = no clear call, values can overlap the other calls; inactive = mostly above about 0.92. Some of the results follow.
Experiment: chemical genetic growth profiling, strain panel (AID 1159580);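 note: tested at 20 µM; growth read once vehicle control cultures reached saturation at 30 °C; 1 = growth at the plate median or of vehicle wells; lower values mean less growth of the strain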
Conditions: growth OD
[1] = S. cerevisiae deletion strains, locus YAR019C, strain CDC15, hits give low values
[2] = S. cerevisiae deletion strains, locus YBL105C, strain PKC1, hits give low values
[3] = S. cerevisiae deletion strains, locus YBR135W, strain CKS1, hits give low values
[4] = S. cerevisiae deletion strains, locus YBR136W, strain MEC1, hits give low values
[5] = S. cerevisiae deletion strains, locus YBR160W, strain CDC28, hits give low values
[6] = S. cerevisiae deletion strains, locus YDL017W, strain CDC7, hits give low values
[7] = S. cerevisiae deletion strains, locus YDL028C, strain MPS1, hits give low values
[8] = S. cerevisiae deletion strains, locus YDL101C, strain DUN1, hits give low values
[9] = S. cerevisiae deletion strains, locus YDL108W, strain KIN28, hits give low values
[10] = S. cerevisiae deletion strains, locus YDL132W, strain cdc53, hits give low values
[11] = S. cerevisiae deletion strains, locus YDL214C, strain PRR2, hits give low values
[12] = S. cerevisiae deletion strains, locus YDR052C, strain DBF4, hits give low values
[13] = S. cerevisiae deletion strains, locus YDR054C, strain cdc34, hits give low values
[14] = S. cerevisiae deletion strains, locus YDR226W, strain ADK1, hits give low values
[15] = S. cerevisiae deletion strains, locus YDR477W, strain SNF1, hits give low values
[16] = S. cerevisiae deletion strains, locus YER123W, strain YCK3, hits give low values
[17] = S. cerevisiae deletion strains, locus YER133W, strain GLC7, hits give low values
[18] = S. cerevisiae deletion strains, locus YFL009W, strain cdc4, hits give low values
[19] = S. cerevisiae deletion strains, locus YFL029C, strain CAK1, hits give low values
[20] = S. cerevisiae deletion strains, locus YFR003C, strain YPI1, hits give low values
[21] = S. cerevisiae deletion strains, locus YFR019W, strain FAB1, hits give low values
[22] = S. cerevisiae deletion strains, locus YFR028C, strain CDC14, hits give low values
[23] = S. cerevisiae deletion strains, locus YGR040W, strain KSS1, hits give low values
[24] = S. cerevisiae deletion strains, locus YGR052W, strain FMP48, hits give low values
[25] = S. cerevisiae deletion strains, locus YGR092W, strain DBF2, hits give low values
[26] = S. cerevisiae deletion strains, locus YHR030C, strain SLT2, hits give low values
[27] = S. cerevisiae deletion strains, locus YHR079C, strain IRE1, hits give low values
[28] = S. cerevisiae deletion strains, locus YHR082C, strain KSP1, hits give low values
[29] = S. cerevisiae deletion strains, locus YHR205W, strain SCH9, hits give low values
[30] = S. cerevisiae deletion strains, locus YIL147C, strain SLN1, hits give low values
[31] = S. cerevisiae deletion strains, locus YJL095W, strain BCK1, hits give low values
[32] = S. cerevisiae deletion strains, locus YJL128C, strain PBS2, hits give low values
[33] = S. cerevisiae deletion strains, locus YJL157C, strain FAR1, hits give low values
[34] = S. cerevisiae deletion strains, locus YJR016C, strain ILV3, hits give low values
[35] = S. cerevisiae deletion strains, locus YJR066W, strain TOR1 (second series), hits give low values
[36] = S. cerevisiae deletion strains, locus YJR066W, strain TOR1, hits give low values
[37] = S. cerevisiae deletion strains, locus YKL048C, strain ELM1, hits give low values
[38] = S. cerevisiae deletion strains, locus YKL067W, strain YNK1, hits give low values
[39] = S. cerevisiae deletion strains, locus YKL101W, strain HSL1, hits give low values
[40] = S. cerevisiae deletion strains, locus YKL193C, strain SDS22, hits give low values
[41] = S. cerevisiae deletion strains, locus YKL203C, strain TOR2, hits give low values
[42] = S. cerevisiae deletion strains, locus YLR113W, strain HOG1, hits give low values
[43] = S. cerevisiae deletion strains, locus YLR133W, strain CKI1, hits give low values
[44] = S. cerevisiae deletion strains, locus YLR403W, strain SFP1, hits give low values
[45] = S. cerevisiae deletion strains, locus YML070W, strain DAK1, hits give low values
[46] = S. cerevisiae deletion strains, locus YMR001C, strain CDC5, hits give low values
[47] = S. cerevisiae deletion strains, locus YMR205C, strain PFK2 (second series), hits give low values
[48] = S. cerevisiae deletion strains, locus YMR277W, strain FCP1, hits give low values
[49] = S. cerevisiae deletion strains, locus YNL006W, strain LST8, hits give low values
[50] = S. cerevisiae deletion strains, locus YNL020C, strain ARK1, hits give low values
[51] = S. cerevisiae deletion strains, locus YNL161W, strain CBK1, hits give low values
[52] = S. cerevisiae deletion strains, locus YNL183C, strain NPR1, hits give low values
[53] = S. cerevisiae deletion strains, locus YNL207W, strain RIO2, hits give low values
[54] = S. cerevisiae deletion strains, locus YNL222W, strain SSU72, hits give low values
[55] = S. cerevisiae deletion strains, locus YNL307C, strain MCK1 (second series), hits give low values
[56] = S. cerevisiae deletion strains, locus YOL078W, strain AVO1, hits give low values
[57] = S. cerevisiae deletion strains, locus YOL136C, strain PFK27, hits give low values
[58] = S. cerevisiae deletion strains, locus YOR061W, strain CKA2, hits give low values
[59] = S. cerevisiae deletion strains, locus YOR119C, strain RIO1, hits give low values
[60] = S. cerevisiae deletion strains, locus YOR231W, strain MKK1, hits give low values
[61] = S. cerevisiae deletion strains, locus YOR329C, strain SCD5, hits give low values
[62] = S. cerevisiae deletion strains, locus YPL031C, strain PHO85, hits give low values
[63] = S. cerevisiae deletion strains, locus YPL153C, strain RAD53, hits give low values
[64] = S. cerevisiae deletion strains, locus YPL204W, strain HRR25, hits give low values
[65] = S. cerevisiae deletion strains, locus YPL209C, strain IPL1, hits give low values
[66] = S. cerevisiae deletion strains, locus YPL256C, strain CLN2, hits give low values
[67] = S. cerevisiae deletion strains, locus YPR025C, strain CCL1, hits give low values
[68] = S. cerevisiae deletion strains, locus YPR106W, strain ISR1, hits give low values
[69] = S. cerevisiae deletion strains, locus YPR111W, strain DBF20, hits give low values
[70] = S. cerevisiae deletion strains, strain NNK1, hits give low values
[71] = S. cerevisiae deletion strains, strain TSCII, hits give low values
[72] = S. cerevisiae deletion strains, locus YAL013W, strain DEP1, hits give low values
[73] = S. cerevisiae deletion strains, locus YBR229C, strain ROT2, hits give low values
[74] = S. cerevisiae deletion strains, locus YDR150W, strain NUM1, hits give low values
[75] = S. cerevisiae deletion strains, locus YEL061C, strain CIN8, hits give low values
[76] = S. cerevisiae deletion strains, locus YGR078C, strain PAC10, hits give low values
[77] = S. cerevisiae deletion strains, locus YGR229C, strain SMI1, hits give low values
[78] = S. cerevisiae deletion strains, locus YHR087W, strain rtc3, hits give low values
[79] = S. cerevisiae deletion strains, locus YJL187C, strain SWE1, hits give low values
[80] = S. cerevisiae deletion strains, locus YJR043C, strain POL32, hits give low values
[81] = S. cerevisiae deletion strains, locus YJR075W, strain HOC1, hits give low values
[82] = S. cerevisiae deletion strains, locus YLR039C, strain RIC1, hits give low values
[83] = S. cerevisiae deletion strains, locus YLR058C, strain SHM2 (second series), hits give low values
[84] = S. cerevisiae deletion strains, locus YLR085C, strain ARP6, hits give low values
[85] = S. cerevisiae deletion strains, locus YLR262C, strain YPT6, hits give low values
[86] = S. cerevisiae deletion strains, locus YML094W, strain GIM5, hits give low values
[87] = S. cerevisiae deletion strains, locus YMR219W, strain ESC1, hits give low values
[88] = S. cerevisiae deletion strains, locus YMR263W, strain SAP30, hits give low values
[89] = S. cerevisiae deletion strains, locus YNL153C, strain GIM3, hits give low values
[90] = S. cerevisiae deletion strains, locus YNL298W, strain CLA4 (second series), hits give low values
[91] = S. cerevisiae deletion strains, locus YNL322C, strain KRE1, hits give low values
[92] = S. cerevisiae deletion strains, locus YNR030W, strain Alg12, hits give low values
[93] = S. cerevisiae deletion strains, locus YPL055C, strain LGE1, hits give low values
[94] = S. cerevisiae deletion strains, locus YPL241C, strain CIN2, hits give low values
[95] = S. cerevisiae deletion strains, locus YPR135W, strain CTF4, hits give low values
[96] = S. cerevisiae strains, strain wild type, hits give low values

Measured: normalized growth

Cn1nccc1-c1cc(Cl)cc(Cl)c1O
active: [17] 0.687 | [26] 0.617 | [42] 0.571 | [66] 0.718
inactive: [1] 0.955 | [2] 0.959 | [3] 0.963 | [4] 0.959 | [5] 0.969 | [6] 0.962 | [7] 0.964 | [8] 0.964 | [9] 0.967 | [10] 0.966 | [11] 0.799 | [12] 0.971 | [13] 0.969 | [14] 0.981 | [15] 0.731 | [16] 0.739 | [18] 0.982 | [19] 0.952 | [20] 0.961 | [21] 0.869 | [22] 0.975 | [23] 0.745 | [24] 0.742 | [25] 0.722 | [27] 0.698 | [28] 0.748 | [29] 0.787 | [30] 0.96 | [31] 0.676 | [32] 0.917 | [33] 0.749 | [34] 0.962 | [35] 0.673 | [36] 0.686 | [37] 0.908 | [38] 0.817 | [39] 0.835 | [40] 0.934 | [41] 0.798 | [43] 0.825 | [44] 0.678 | [45] 0.719 | [46] 0.947 | [47] 0.795 | [48] 0.934 | [49] 0.968 | [50] 0.819 | [51] 0.956 | [52] 0.757 | [53] 0.948 | [54] 0.964 | [55] 0.798 | [56] 0.95 | [57] 0.773 | [58] 0.744 | [59] 0.798 | [60] 0.795 | [61] 0.963 | [62] 0.704 | [63] 0.718 | [64] 0.685 | [65] 0.965 | [67] 0.961 | [68] 0.948 | [69] 0.952 | [70] 0.96 | [71] 0.947

O=S(=O)(c1ccc(Cl)cc1)c1cc(C(F)(F)F)cc(C(F)(F)F)c1
inactive: [72] 0.978 | [73] 0.983 | S. cerevisiae deletion strains, locus YCL061C, strain MRC1, hits give low values 1 | [8] 1.01 | [74] 1.01 | [75] 0.963 | [76] 0.988 | [77] 0.98 | [26] 0.988 | [78] 0.986 | [79] 0.984 | [80] 0.989 | [81] 0.957 | [82] 0.954 | [83] 0.987 | [84] 0.935 | [85] 0.964 | [86] 0.978 | [87] 0.974 | [88] 1 | S. cerevisiae deletion strains, locus YNL128W, strain TEP1, hits give low values 0.972 | [89] 1.01 | [90] 1.03 | [91] 0.952 | [92] 0.955 | S. cerevisiae deletion strains, locus YOL006C, strain TOP1, hits give low values 0.97 | [93] 1.03 | [94] 0.992 | [95] 1.08 | [96] 0.976

FC(F)(F)c1cc(Cl)c2nsnc2c1
inactive: [72] 1 | [73] 0.993 | [8] 1.01 | [74] 1 | [75] 0.99 | [76] 0.997 | [77] 1 | [26] 1.02 | [78] 1.01 | [79] 0.99 | [80] 0.998 | [81] 0.985 | [82] 0.991 | [83] 0.993 | [84] 1.01 | [85] 0.974 | [86] 1.06 | [87] 1 | [88] 1 | S. cerevisiae deletion strains, locus YMR307W, strain GAS1, hits give low values 1.01 | [89] 0.996 | [90] 0.993 | [91] 0.995 | [92] 1.01 | [93] 1.03 | [94] 1.08 | [95] 1.03 | [96] 0.987

O=S(=O)(NCc1ccc(C(F)(F)F)cc1)c1cc(Br)c(Br)s1
inactive: [1] 0.987 | [2] 0.969 | [3] 0.971 | [4] 0.985 | [5] 0.966 | [6] 0.967 | [7] 0.984 | [8] 0.975 | [9] 0.974 | [10] 0.973 | [11] 0.786 | [12] 0.979 | [13] 0.973 | [14] 0.984 | [15] 0.856 | [16] 0.747 | [17] 0.794 | [18] 0.979 | [19] 0.982 | [20] 0.974 | [21] 0.845 | [22] 0.967 | [23] 0.818 | [24] 0.729 | [25] 0.801 | [27] 0.813 | [29] 0.618 | [30] 0.98 | [31] 0.741 | [32] 0.924 | [33] 0.872 | [34] 0.98 | [35] 0.794 | [36] 0.689 | [38] 0.835 | [40] 0.967 | [41] 0.851 | [43] 0.839 | [44] 0.808 | [45] 0.797 | [46] 0.964 | [47] 0.831 | [48] 0.965 | [49] 0.98 | [50] 0.838 | [51] 0.969 | [52] 0.659 | [53] 0.977 | [54] 0.967 | [55] 0.846 | [56] 0.969 | [57] 0.811 | [58] 0.848 | [59] 0.772 | [60] 0.792 | [61] 0.969 | [62] 0.774 | [63] 0.716 | [64] 0.795 | [65] 0.973 | [67] 0.965 | [68] 0.97 | [69] 0.982 | [70] 0.968 | [71] 0.97
active: [26] 0.645 | [28] 0.607 | [37] 0.791 | [39] 0.714 | [42] 0.721 | [66] 0.728

Reference: PubChem BioAssay AID1159580 (chemical genetic matrix, 2015)
